Reference: the supplement of paper PMC10849652
The full data set covers some 8,800 targets. This sample favours those with a hit. About 0.5% of all pairs of compound and target were hits. A number with no mark means an inactive call.

Tests used:
Test in all cases: log2 fold change, soluble protein after heating vs DMSO (PISA); higher = thermal stabilisation; K562 lysate, 10 uM; active = over 0.2 and 3.5 SD of the protein, either way, in both replicates (recomputed)
[1] = compound: NCC(=O)Nc1ccc(-n2nc(C(F)(F)F)cc2-c2ccc3c(ccc4ccccc43)c2)cc1
Summary of the method: (§1)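 Log-two fold change in thermal stability relative to solvent controls is reported from duplicates. For each sample, crude K562 extract from dounce-homogenised pellets in PBS pH 7.4 with 1 mM MgCl2, at 1 mg/mL protein, was treated with 10 μM compound for 30 min. Aliquots heated for 3 min across 48°C-58°C were pooled, brought to 0.5% NP-40 at 4°C and cleared at 21,000xg for 90 min. The supernatant was quantified by TMTpro 16plex LC-MS/MS with channel sums equalised.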

vorinostat = compound: O=C(CCCCCCC(=O)Nc1ccccc1)NO [vorinostat]
Summary of the method: as §1

silmitasertib = compound: O=C(O)c1ccc2c(c1)nc(Nc1cccc(Cl)c1)c1ccncc12 [silmitasertib]
Summary of the method: as §1

[2] = compound: O=C1NC(=O)C(c2cnc3ccccn23)=C1c1cn2c3c(cc(F)cc13)CN(C(=O)N1CCCCC1)CC2
Summary of the method: as §1

entospletinib = compound: c1cn2cc(-c3ccc4cn[nH]c4c3)nc(Nc3ccc(N4CCOCC4)cc3)c2n1 [entospletinib]
Summary of the method: as §1

Sequence of UniProt Q5BJF2 (Q5BJF2 whole entry, looked up): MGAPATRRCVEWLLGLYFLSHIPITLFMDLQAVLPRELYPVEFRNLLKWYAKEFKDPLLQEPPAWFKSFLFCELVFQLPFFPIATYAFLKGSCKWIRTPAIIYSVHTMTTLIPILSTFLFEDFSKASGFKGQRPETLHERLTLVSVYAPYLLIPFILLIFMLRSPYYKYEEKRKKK
Sequence of UniProt P04818 (P04818 whole entry, looked up): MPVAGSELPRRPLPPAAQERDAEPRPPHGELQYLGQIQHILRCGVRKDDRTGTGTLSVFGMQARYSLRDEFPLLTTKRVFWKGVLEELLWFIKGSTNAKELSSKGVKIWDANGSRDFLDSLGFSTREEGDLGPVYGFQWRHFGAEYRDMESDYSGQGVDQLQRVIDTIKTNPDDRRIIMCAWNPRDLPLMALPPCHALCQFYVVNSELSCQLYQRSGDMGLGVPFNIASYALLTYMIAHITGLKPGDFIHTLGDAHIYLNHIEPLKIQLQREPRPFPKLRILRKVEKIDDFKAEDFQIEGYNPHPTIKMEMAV
Sequence of UniProt P42167 (P42167 whole entry, looked up): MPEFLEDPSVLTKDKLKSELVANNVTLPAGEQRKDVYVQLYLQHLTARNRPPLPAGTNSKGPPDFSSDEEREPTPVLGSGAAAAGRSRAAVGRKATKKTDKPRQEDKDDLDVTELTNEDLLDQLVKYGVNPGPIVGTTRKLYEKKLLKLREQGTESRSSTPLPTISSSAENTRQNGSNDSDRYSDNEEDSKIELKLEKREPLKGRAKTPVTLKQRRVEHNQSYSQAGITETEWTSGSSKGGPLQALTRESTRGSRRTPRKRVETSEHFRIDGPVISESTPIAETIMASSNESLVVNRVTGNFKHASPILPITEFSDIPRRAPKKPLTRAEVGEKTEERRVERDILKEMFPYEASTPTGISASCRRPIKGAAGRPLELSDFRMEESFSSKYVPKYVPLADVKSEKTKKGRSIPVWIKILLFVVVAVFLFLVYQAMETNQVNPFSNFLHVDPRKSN
Sequence of UniProt P33981 (P33981 whole entry, looked up): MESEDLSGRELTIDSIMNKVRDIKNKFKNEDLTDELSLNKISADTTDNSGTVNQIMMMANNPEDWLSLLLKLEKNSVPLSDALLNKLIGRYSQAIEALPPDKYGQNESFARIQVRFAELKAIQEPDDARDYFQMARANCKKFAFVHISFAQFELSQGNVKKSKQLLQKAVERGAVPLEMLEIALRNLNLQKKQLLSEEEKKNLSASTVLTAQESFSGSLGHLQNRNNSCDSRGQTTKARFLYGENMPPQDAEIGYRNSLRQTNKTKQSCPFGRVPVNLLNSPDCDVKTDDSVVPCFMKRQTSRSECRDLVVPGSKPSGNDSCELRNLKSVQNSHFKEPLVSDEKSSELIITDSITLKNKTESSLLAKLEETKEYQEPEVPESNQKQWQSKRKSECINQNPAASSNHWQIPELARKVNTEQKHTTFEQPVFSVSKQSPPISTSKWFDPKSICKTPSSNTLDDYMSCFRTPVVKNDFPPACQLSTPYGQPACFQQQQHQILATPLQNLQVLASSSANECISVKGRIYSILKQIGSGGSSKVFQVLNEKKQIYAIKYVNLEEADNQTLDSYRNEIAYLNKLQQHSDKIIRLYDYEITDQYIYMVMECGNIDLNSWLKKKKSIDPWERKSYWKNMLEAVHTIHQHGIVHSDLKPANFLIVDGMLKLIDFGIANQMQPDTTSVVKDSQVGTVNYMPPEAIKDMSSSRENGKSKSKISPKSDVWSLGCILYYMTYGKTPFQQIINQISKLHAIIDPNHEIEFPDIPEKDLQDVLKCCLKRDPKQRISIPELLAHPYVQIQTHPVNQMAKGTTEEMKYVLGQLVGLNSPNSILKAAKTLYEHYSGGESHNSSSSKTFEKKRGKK
Sequence of UniProt P42166 (P42166 whole entry, looked up): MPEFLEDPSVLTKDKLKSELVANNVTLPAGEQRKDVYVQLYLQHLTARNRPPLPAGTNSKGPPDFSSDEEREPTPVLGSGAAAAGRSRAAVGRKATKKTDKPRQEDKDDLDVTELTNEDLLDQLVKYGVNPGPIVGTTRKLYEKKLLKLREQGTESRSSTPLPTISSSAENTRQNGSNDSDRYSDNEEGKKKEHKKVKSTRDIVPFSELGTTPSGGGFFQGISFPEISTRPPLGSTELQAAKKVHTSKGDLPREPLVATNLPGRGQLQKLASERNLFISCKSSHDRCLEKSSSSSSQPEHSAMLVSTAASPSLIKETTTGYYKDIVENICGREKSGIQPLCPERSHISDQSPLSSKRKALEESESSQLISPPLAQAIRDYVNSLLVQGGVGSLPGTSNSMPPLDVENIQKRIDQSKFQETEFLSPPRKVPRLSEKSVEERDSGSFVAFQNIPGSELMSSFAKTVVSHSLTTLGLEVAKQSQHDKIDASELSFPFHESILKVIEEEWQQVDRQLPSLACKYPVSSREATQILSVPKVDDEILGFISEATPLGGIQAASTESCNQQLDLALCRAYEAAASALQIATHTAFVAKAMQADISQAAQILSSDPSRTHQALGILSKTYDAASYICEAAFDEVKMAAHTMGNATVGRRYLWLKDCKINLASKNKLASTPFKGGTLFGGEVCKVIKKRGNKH
Sequence of UniProt Q53S58 (Q53S58 whole entry, looked up): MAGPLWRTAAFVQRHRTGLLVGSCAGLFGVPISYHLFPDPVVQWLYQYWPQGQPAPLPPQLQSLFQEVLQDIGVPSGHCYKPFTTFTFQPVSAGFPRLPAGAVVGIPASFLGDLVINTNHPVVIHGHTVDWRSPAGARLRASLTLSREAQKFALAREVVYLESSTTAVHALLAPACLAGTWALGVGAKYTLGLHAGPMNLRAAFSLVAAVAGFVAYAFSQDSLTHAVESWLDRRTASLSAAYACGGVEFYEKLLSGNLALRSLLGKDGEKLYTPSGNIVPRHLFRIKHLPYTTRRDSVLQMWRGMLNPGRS
Sequence of UniProt Q9BUB7 (Q9BUB7 whole entry, looked up): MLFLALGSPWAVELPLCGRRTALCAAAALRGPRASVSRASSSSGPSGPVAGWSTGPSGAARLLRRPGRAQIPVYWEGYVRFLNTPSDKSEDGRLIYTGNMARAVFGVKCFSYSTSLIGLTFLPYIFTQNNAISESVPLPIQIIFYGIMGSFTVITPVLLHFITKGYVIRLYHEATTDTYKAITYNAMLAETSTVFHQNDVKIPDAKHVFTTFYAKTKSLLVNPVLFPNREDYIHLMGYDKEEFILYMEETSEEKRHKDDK
Sequence of UniProt Q7Z3V4 (Q7Z3V4 whole entry, looked up): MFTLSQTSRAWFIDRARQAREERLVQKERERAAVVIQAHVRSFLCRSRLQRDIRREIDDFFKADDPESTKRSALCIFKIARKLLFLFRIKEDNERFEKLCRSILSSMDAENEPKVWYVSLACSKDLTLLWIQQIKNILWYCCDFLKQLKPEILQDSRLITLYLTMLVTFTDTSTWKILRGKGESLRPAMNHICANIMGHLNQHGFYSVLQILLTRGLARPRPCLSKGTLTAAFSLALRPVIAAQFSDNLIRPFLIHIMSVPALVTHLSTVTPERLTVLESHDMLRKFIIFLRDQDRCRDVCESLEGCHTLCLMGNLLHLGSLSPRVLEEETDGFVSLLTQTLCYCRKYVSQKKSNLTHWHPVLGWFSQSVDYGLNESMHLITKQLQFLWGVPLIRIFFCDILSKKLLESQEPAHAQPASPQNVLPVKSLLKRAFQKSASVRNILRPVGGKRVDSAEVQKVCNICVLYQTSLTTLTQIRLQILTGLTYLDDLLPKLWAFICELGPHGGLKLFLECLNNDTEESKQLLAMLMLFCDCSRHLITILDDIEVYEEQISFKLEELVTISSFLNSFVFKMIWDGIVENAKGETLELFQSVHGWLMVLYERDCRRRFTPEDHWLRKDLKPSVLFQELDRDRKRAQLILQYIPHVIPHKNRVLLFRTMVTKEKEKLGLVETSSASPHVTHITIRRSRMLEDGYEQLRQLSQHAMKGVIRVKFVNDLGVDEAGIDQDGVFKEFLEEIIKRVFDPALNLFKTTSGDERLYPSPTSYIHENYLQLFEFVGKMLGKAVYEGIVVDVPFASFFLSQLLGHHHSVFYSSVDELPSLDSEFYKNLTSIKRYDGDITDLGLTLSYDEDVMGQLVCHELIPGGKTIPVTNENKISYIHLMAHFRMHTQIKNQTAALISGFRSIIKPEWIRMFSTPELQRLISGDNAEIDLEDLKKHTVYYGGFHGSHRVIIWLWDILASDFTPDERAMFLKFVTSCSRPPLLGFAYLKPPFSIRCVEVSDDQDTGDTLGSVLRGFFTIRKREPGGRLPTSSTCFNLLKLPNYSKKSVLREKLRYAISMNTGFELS
Sequence of UniProt Q5TEJ8 (Q5TEJ8 whole entry, looked up): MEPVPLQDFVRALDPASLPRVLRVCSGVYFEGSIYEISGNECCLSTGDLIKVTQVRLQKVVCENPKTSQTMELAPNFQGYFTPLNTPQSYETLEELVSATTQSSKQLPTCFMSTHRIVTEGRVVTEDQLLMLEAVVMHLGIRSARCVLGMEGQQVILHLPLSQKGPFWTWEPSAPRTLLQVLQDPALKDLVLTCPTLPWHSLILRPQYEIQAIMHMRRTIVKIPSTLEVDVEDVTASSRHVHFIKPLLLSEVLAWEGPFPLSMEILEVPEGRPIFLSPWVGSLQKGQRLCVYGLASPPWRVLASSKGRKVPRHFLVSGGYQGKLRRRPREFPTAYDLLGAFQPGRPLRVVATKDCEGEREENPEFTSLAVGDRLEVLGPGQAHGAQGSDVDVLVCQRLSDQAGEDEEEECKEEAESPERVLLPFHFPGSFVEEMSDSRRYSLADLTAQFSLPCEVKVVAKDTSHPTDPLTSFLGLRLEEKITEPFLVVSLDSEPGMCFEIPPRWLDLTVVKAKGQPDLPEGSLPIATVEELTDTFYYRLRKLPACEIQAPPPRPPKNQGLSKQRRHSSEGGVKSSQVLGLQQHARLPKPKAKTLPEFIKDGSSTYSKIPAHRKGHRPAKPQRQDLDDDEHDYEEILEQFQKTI
Sequence of UniProt P62256 (P62256 whole entry, looked up): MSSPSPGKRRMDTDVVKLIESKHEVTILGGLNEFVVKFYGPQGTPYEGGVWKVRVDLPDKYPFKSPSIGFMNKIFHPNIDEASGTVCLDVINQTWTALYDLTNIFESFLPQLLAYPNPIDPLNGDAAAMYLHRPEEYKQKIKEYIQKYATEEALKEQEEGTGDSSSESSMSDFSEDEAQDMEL

| Target | log2 fold change [1] | log2 fold change (vorinostat) | log2 fold change (silmitasertib) | log2 fold change [2] | log2 fold change (entospletinib) |
| --- | --- | --- | --- | --- | --- |
| TPP2 (UniProt P29144) | -0.015 | -0.121 | 0.02 | -0.011 | 0.003 |
| UFSP2 (UniProt Q9NUQ7) | -0.029 | 0.342 (active) | 0.001 | -0.021 | -0.012 |
| TMPO (UniProt P42167) | 0.021 | 0.104 | 0.012 | -0.032 | -0.031 |
| TUBB6 (UniProt K7ES63) | -0.062 | -0.414 | 0.013 | -0.164 | -0.11 |
| TRAPPC12 (UniProt Q8WVT3) | 0.032 | -0.258 (active) | 0.005 | 0.043 | -0.001 |
| TGFBRAP1 (UniProt Q8WUH2) | -0.039 | -0.433 (active) | 0.051 | -0.018 | 0.024 |
| TYMS (UniProt P04818) | -0.02 | -0.231 (active) | 0.009 | -0.005 | 0.031 |
| TMEM70 (UniProt Q9BUB7) | -0.081 | 0.122 | 0.017 | -0.108 | 0.015 |
| TRAPPC10 (UniProt P48553) | 0.015 | -0.248 (active) | 0.005 | 0.049 | 0 |
| TRIM11 (UniProt Q96F44) | 0.018 | -0.222 (active) | 0.046 | -0.035 | -0.045 |
| TUBB3 (UniProt Q13509) | -0.012 | -0.688 (active) | 0.04 | 0.006 | -0.002 |
| THADA (UniProt Q6YHU6) | 0.009 | -0.456 (active) | 0.013 | 0.015 | 0.006 |
| TSFM (UniProt P43897) | 0.002 | -0.261 (active) | 0.043 | 0.035 | -0.014 |
| TPM1 isoform 4 (UniProt P09493) | -0.053 | 0.052 | -0.03 | -0.041 | 0.006 |
| THEMIS2 (UniProt Q5TEJ8) | -0.029 | -0.315 (active) | 0.069 | 0.059 | -0.007 |
| TUBA4A (UniProt P68366) | 0.066 | -0.736 (active) | 0.077 | 0.051 | -0.045 |
| UBE2H (UniProt P62256) | 0.023 | 0.093 | -0.003 | -0.003 | -0.012 |
| TCP11L1 (UniProt Q9NUJ3) | 0 | -0.317 (active) | -0.043 | 0.006 | 0.019 |
| TTF2 (UniProt Q9UNY4) | 0.02 | -0.317 (active) | 0.008 | -0.032 | -0.074 |
| UBR3 isoform 4 (UniProt Q6ZT12) | -0.011 | -0.43 (active) | 0.023 | -0.005 | -0.003 |
| TNIK (UniProt C9J338) | 0.195 | 0.103 | -0.023 | 0.006 | -0.049 |
| TRIM56 (UniProt Q9BRZ2) | -0.022 | -0.428 (active) | -0.043 | -0.016 | -0.004 |
| TIAL1 isoform 2 (UniProt Q01085) | -0.001 | 0.041 | 0.023 | -0.049 | 0.028 |
| TFIP11 (UniProt Q9UBB9) | -0.001 | -0.06 | 0.013 | 0.001 | 0.067 |
| TMEM97 (UniProt Q5BJF2) | -0.016 | 0.152 | -0.039 | 0.071 | 0.004 |
| TTLL12 (UniProt V9GY16) | 0.115 | 0.076 | -0.298 | 0.035 | 0.103 |
| TTC5 (UniProt Q8N0Z6) | -0.003 | -0.257 (active) | -0.029 | -0.018 | 0.051 |

| Target | log2 fold change [1] | log2 fold change (vorinostat) | log2 fold change (silmitasertib) | log2 fold change [2] | log2 fold change (entospletinib) |
| --- | --- | --- | --- | --- | --- |
| TMPO (UniProt P42166) | 0.037 | -0.569 (active) | -0.057 | 0.009 | -0.029 |
| UBE3B (UniProt Q7Z3V4) | 0.117 | -0.838 (active) | 0.061 | 0.007 | 0.115 |
| TPM1 (UniProt H7BYY1) | 0.057 | 0.136 | -0.024 | -0.049 | 0.008 |
| TTK (UniProt P33981) | -0.009 | -0.183 | 0.004 | -0.03 | -0.039 |
| TBC1D20 isoform 3 (UniProt Q96BZ9) | -0.118 | 0.088 | -0.013 | 0.058 | 0.02 |
| TUBB4B (UniProt P68371) | 0.014 | -0.712 (active) | 0.024 | -0.001 | 0.005 |
| TMEM164 (UniProt Q5U3C3) | 0.098 | 0.463 | -0.079 | 0.274 | 0.059 |
| TPM4 (UniProt P67936) | -0.001 | 0.166 | -0.018 | -0.023 | 0.048 |
| TUBGCP2 isoform 4 (UniProt Q9BSJ2) | 0.03 | -0.32 (active) | 0.051 | 0.046 | 0.042 |
| TUT4 (UniProt Q5TAX3) | 0.072 | -0.398 (active) | 0.018 | -0.048 | -0.029 |
| TBL2 (UniProt Q9Y4P3) | -0.035 | -0.292 (active) | -0.007 | -0.035 | 0.02 |
| TP53RK (UniProt Q96S44) | -0.017 | 0.049 | -0.19 | -0.014 | 0.031 |
| TFAP4 (UniProt Q01664) | 0.005 | 0.051 | -0.196 | 0.01 | -0.086 |
| TRMT12 (UniProt Q53H54) | 0.045 | -0.35 (active) | -0.039 | -0.043 | -0.125 |
| TBK1 (UniProt Q9UHD2) | -0.04 | -0.361 | 0.189 | 0.125 | 0.204 |
| UBE2D1 (UniProt P51668) | -0.01 | 0.088 | -0.101 | -0.001 | 0.056 |
| TTC12 isoform 2 (UniProt Q9H892) | -0.01 | -0.163 | 0.078 | -0.058 | -0.03 |
| TPM4 isoform 2 (UniProt P67936) | 0.02 | 0.082 | -0.016 | -0.014 | 0.02 |
| TBC1D2B (UniProt Q9UPU7) | -0.007 | -0.249 (active) | 0.049 | -0.047 | -0.061 |
| TPM3 isoform 3 (UniProt P06753) | -0.111 | 0.048 | -0.047 | -0.15 | -0.024 |
| UFM1 (UniProt P61960) | -0.247 | 0.036 | -0.074 | -0.109 | -0.011 |
| TFCP2 (UniProt Q12800) | -0.072 | -0.465 (active) | 0.045 | 0.029 | 0.051 |
| TCAF2 (UniProt A6NFQ2) | 0.019 | -0.27 (active) | 0 | 0 | -0.01 |
| TMEM177 (UniProt Q53S58) | -0.183 | -0.012 | -0.035 | 0.034 | 0.005 |
| TRA2A (UniProt Q13595) | 0.009 | 0.568 (active) | -0.151 | 0.005 | -0.102 |
| TCF3 (UniProt P15923) | -0.007 | -0.141 | -0.031 | 0 | -0.03 |
